High-throughput results as filed in PubChem BioAssay.
LMP1 NFkB inh – EBV LMP1-driven NF-kappaB luciferase reporter inhibitors, primary screen, cell-based, luminescence, single point; inhibition, % at 12.5 µM; LMP1-induced NF-kappaB luciferase reporter cells; actives 0.69% (n = 350,000); in the data active = inhibition above about 41%; inconclusive = no clear call, values can overlap the other calls;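 also: 0% = neutral control wells and 100% = reference inhibitor control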
Peg3 promoter – Peg3 promoter-driven luciferase inhibitors, primary screen, cell-based, HeLa, luciferase luminescence; inhibition, % at 20 µM; HeLa PEG-Prom luciferase reporter, overnight; actives 1.7% (n = 360,000);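 active = inhibition of at least 50% at 20 µM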
CF NFkB block – inhibitors of PAF-induced NF-kB signaling, primary screen, cell-based, GFP fluorescence, uHTS; KKLEB NF-kB-GFP reporter, GFP fluorescence overnight; inhibition, % at 5 µM; actives 0.86% (n = 360,000); AID 588850, 2011;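 active = at least 50% inhibition at 5 µM, scaled per plate between neutral and stimulator controls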;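 also: PAF is a Pseudomonas aeruginosa culture filtrate used as stimulus; plate controls were PAF-stimulated DMSO wells for no effect and unstimulated DMSO wells for full effect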
Shn3 inh set2 – reduction of Shn3 3'UTR firefly luciferase signal, primary screen, Schnurri-3 inhibitor project, cell-based, Clone20 osteoblasts, set 2; Clone20 osteoblast Shn3 3'UTR firefly luciferase, 24 h; inhibition, % at 12.5 µM; actives 0.52% (n = 360,000); AID 588674, 2011;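 active = mean inhibition of at least 75% with every replicate also reaching 75%; inconclusive = mean inhibition at least 75% but some replicate below; inactive = mean inhibition below 75%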;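 also: 0% = median of neutral control wells and 100% = pilot-screen positive control compound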
KKLEB cytotox – cytotoxicity in KKLEB CF airway cells, primary screen, cytotoxicity control for CF NF-kB inhibitor project, cell-based, uHTS, fluorescence assay plates | KKLEB CF airway cells viability, ATPlite luminescence, overnight; stronger effect = lower value; cells stimulated with P. aeruginosa culture filtrate | activity change (cytotoxicity), % at 5 µM | actives 0.36% (n = 360,000);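 active = corrected activity change at or below -50% at 5 µM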
TRPM1 prom inh – inhibitors of MITF-dependent TRPM1 promoter reporter, primary screen, cell-based, SK-MEL-5, single point, luciferase. SK-MEL-5 TRPM1 promoter luciferase, 24 h. inhibition, % at 12.5 µM. actives 0.83% (n = 330,000). AID 488899, 2010;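 active = mean inhibition across replicates of 60% or more, whatever share of single replicates reaches that level; inconclusive = some that reach 60%, reason not given; inactive = mean inhibition across replicates below 60%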
* marks the source's active call; other numbers are inactive results; ? = inconclusive; . = no result shown; ! = not confirmed by another sample. A selection: hits, their analogues and other compounds. The true share with any hit is near 2.9%.

SMILES | LMP1 NFkB inh | Peg3 promoter | CF NFkB block | Shn3 inh set2 | KKLEB cytotox | TRPM1 prom inh
CCOC(=O)CNC(=O)CSc1nnc(NC(=O)c2ccc(C)cc2)s1 | 55* | 36 | 7 | 34 | -18 | 42
O=C(Nc1ccc(S(=O)(=O)Nc2ncccn2)cc1)c1ccc(Br)cc1 | -5 | 10 | -19 | 11 | -2 | .
COc1ccc(CCN2C(=O)CCC3=C2CCCC3=O)cc1OC | . | 4 | 19 | 3 | -12 | .
C[C@@H]1CN([C@H](C)CO)C(=O)CCCn2nncc2CO[C@H]1CN(C)S(=O)(=O)c1ccc(Oc2ccccc2)nc1 | -10 | 10 | 3 | 4 | 1 | .
N#CC(=C1C=CC(=NO)C(Cl)=C1)c1ccccc1 | . | 39 | 50* | 20 | -6 | .
COc1ccc(-n2c(=S)[nH]c3cc(C(=O)NCc4ccco4)ccc3c2=O)cc1OC | 2 | -3 | -2 | 1 | 1 | -3
O=C1NC(=O)C2(CCCCC2)N1 | -18 | -1 | -7 | 3 | 2 | -5
CC(C)(O)CN(CCCNC(=S)Nc1ccccc1)C(=S)Nc1ccccc1 | 2 | 4 | -3 | 17 | 5 | -1
COC(=O)C[C@H]1C[C@H]2c3cc(NC(=O)Nc4ccc(F)cc4)ccc3O[C@H]2[C@@H](CO)O1 | 1 | 8 | 14 | -8 | -4 | .
CCOC(=O)c1ccc(N2C(=O)C=CC2=O)cc1 | 67* | 103* | 19 | 88* | -8 | 41
O=C(NC(Cc1c[nH]c2ccccc12)C(=O)O)c1cccc(S(=O)(=O)N2CCCCC2)c1 (centres undefined) | 1 | -1 | -4 | -4 | -3 | .
CC(=O)N1c2ccc(S(=O)(=O)N3CCC(C(=O)Nc4cccc(Cl)c4)CC3)cc2CC1C (centres undefined) | 8 | 8 | -11 | 89* | 0 | 17
O=C(Nc1ccc(Oc2ccc(Cl)cc2)c(Cl)c1)c1cc(I)cc(I)c1O | -3 | 82* | 66* | 3 | 23 | 5
COc1ccc(C(=O)O/N=C(\N)Cc2ccc(Cl)c(Cl)c2)cc1OC | -23 | 104* | 45 | -8 | -24 | 8
O=C(c1cc2nc(-c3ccc(F)cc3)cc(C(F)(F)F)n2n1)N1CCCCC1c1cccnc1 (centres undefined) | 5 | 12 | 31 | 90* | -10 | 39
CS(=O)(=O)c1nc(-c2ccccc2)cc(C(F)(F)F)n1 | 30 | 104* | 95* | 95* | -73* | 95*
CCOc1ccc(N(CC(=O)NC2CCCC2)S(=O)(=O)c2c(C)[nH]c(=O)[nH]c2=O)cc1 | -5 | 72* | -28 | 4 | 7 | 2
CC(C)(C)c1ccc(C(=O)O/N=C(\N)c2ccccc2)cc1 | 57* | 104* | 3 | 70 | -12 | 69*
COC(=O)c1ccccc1NC(=O)Nc1cc(C)ccn1 | 10 | -26 | -11 | -4 | 8 | -7
CC1S/C(=C(\C#N)C(=O)NCc2ccco2)N(Cc2ccco2)C1=O (centres undefined) | 41* | 13 | -7 | 1 | 2 | 3
C[C@H](NC(=O)Cc1cccc2ccccc12)C(=O)N1CCOCC1 | 9 | 1 | -3 | 5 | -4 | -3
O=[N+]([O-])c1ccc(NC(c2ccccc2)c2ccc3cccnc3c2O)cc1 (centres undefined) | 57* | 58* | 8 | 91* | -19 | 74*
O=C(Nc1ccc2nc3n(c(=O)c2c1)CCCC3)c1cccc([N+](=O)[O-])c1 | 0 | -117 | -9 | -18 | 11 | -16
CC(=O)Nc1ccc(NC(=O)CN(C)CC(=O)Nc2ccccc2Br)cc1 | 5 | 13 | 8 | -7 | -6 | 16
CCNC(=O)N(C)C[C@H]1N[C@@](Cc2ccccc2)(C(=O)OC)[C@H]2C(=O)N(C)C(=O)[C@@H]12 | -17 | -1 | -18 | -7 | 21 | 1
SMILES | LMP1 NFkB inh | Peg3 promoter | CF NFkB block | Shn3 inh set2 | KKLEB cytotox | TRPM1 prom inh
CC(Nc1nc(N2CCCCC2)nc2ccccc12)c1ccccc1 (centres undefined) | -3 | 68* | 29 | 44 | -39 | 6
NC(N)=NCCCS(=O)(=O)Nc1ccc(Nc2c3ccccc3nc3cc([N+](=O)[O-])ccc23)cc1 | 2 | -8 | -14 | 3 | 8 | -3
CCC(=O)CN(Cc1cc(OC)ccc1OC)S(=O)(=O)c1ccccc1Br | 12 | 5 | -7 | 3 | -7 | -4
Cc1cc(Nc2cccc([N+](=O)[O-])c2)n2c(nc3ccccc32)c1C#N | 50* | 17 | 35 | ? | -38 | 76*
Cc1ccc(Oc2cc(-n3nc(C)cc3C)ncn2)cc1 | -8 | -115 | 21 | -19 | -19 | -69
O=C1Nc2cc(C(=O)N3CCc4ccccc4C3)ccc2S/C1=C\c1ccccc1 | 6 | 13 | 0 | -1 | 0 | -10
C#CCN(C[C@@H]1[C@@H](OC(=O)NCC2CCCCC2)[C@@H](OC(=O)NCC2CCCCC2)Cn2c(=O)ccc(=O)n21)S(=O)(=O)c1ccc(C)cc1 | 90* | 106* | 106* | 99* | -97* | .
COc1cccc(/C=C2\SC(=S)N(CCCC(=O)N3CCCCC3CCO)C2=O)c1 (centres undefined) | 4 | 64* | 7 | 12 | -4 | 29
Cc1ccccc1-c1cc(C(=O)Nc2sc(C(=O)OC(C)C)c(C)c2C#N)c2ccccc2n1 | 32 | 31 | 56* | 71 | -54* | 43
CCc1c(C)sc(NC(=O)c2cc(-c3cc(OC)ccc3OC)on2)c1C#N | -20 | 12 | 40 | -2 | -70* | -8
CCN(CC)S(=O)(=O)c1ccc(N/N=C/c2cc(OC)ccc2O)nc1 | 46* | 30 | 12 | 80 | -12 | ?
CC(C)C[C@@H](CO)N(Cc1ccccc1)S(=O)(=O)N(Cc1ccccc1)[C@@H](CO)CC(C)C | -9 | 85* | 27 | 90* | -2 | 13
O=C(CCl)Nc1cc(-c2ccccc2)nn1-c1ccccc1 | -10 | 41 | 0 | 19 | -54* | 67*
NC(N)=N/N=C(\N=Nc1ccccc1)c1ccc(Cl)cc1 | -6 | 90* | -4 | 5 | -2 | 40
CC(C)C[C@H]1CNC(=S)N1CC1CCN(CCCCc2ccccc2)CC1 | 37 | -3 | 5 | -8 | -5 | 5
CC(=O)/C(=C/N(C)C)C(=O)Nc1ccc(Cl)cc1Cl | 0 | -13 | -25 | 12 | 8 | 1
CCc1nc2ccc(C(=O)N3CCN(C(=O)c4ccco4)CC3)cn2c1N(CC)Cc1cccc(Br)c1 | . | 18 | 16 | -14 | -10 | .
CSc1ncc(Cl)c(C(=O)Nc2nnc(SC/C=C/c3ccccc3)s2)n1 | 0 | 13 | -8 | -37 | 11 | 10
